# How the values were obtained:
# [1] = biological target: 5'-AMP-activated protein kinase catalytic subunit alpha-2 (Homo sapiens) (UniProt P54646); conditions: at 1 µM
# [2] = biological target: T1, NUAK family SNF1-like kinase 1 (Homo sapiens) (UniProt O60285); conditions: at 0.1 µM
# T1 sequence (whole entry): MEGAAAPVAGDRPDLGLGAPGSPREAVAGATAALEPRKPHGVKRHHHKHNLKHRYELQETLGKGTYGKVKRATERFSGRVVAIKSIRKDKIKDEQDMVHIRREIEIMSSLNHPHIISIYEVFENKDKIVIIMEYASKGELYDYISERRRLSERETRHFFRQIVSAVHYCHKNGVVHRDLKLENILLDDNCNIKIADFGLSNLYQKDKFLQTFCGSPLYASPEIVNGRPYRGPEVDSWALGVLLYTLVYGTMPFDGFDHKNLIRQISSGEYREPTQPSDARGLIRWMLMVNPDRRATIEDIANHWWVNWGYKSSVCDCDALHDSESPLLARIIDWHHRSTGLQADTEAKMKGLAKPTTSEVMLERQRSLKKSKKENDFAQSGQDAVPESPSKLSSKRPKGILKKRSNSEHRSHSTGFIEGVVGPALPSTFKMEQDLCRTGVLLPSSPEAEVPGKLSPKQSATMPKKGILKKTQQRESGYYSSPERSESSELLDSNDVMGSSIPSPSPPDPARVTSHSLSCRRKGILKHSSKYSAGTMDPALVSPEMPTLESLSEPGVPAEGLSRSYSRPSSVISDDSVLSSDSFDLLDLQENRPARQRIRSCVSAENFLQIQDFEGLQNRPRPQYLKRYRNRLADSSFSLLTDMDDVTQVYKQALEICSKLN
# [3] = biological target: T1, NUAK family SNF1-like kinase 1 (Homo sapiens); conditions: at 1 µM
# [4] = biological target: T2, Serine/threonine-protein kinase BRSK1 (Homo sapiens) (UniProt Q8TDC3); conditions: at 0.1 µM
# T2 sequence (whole entry): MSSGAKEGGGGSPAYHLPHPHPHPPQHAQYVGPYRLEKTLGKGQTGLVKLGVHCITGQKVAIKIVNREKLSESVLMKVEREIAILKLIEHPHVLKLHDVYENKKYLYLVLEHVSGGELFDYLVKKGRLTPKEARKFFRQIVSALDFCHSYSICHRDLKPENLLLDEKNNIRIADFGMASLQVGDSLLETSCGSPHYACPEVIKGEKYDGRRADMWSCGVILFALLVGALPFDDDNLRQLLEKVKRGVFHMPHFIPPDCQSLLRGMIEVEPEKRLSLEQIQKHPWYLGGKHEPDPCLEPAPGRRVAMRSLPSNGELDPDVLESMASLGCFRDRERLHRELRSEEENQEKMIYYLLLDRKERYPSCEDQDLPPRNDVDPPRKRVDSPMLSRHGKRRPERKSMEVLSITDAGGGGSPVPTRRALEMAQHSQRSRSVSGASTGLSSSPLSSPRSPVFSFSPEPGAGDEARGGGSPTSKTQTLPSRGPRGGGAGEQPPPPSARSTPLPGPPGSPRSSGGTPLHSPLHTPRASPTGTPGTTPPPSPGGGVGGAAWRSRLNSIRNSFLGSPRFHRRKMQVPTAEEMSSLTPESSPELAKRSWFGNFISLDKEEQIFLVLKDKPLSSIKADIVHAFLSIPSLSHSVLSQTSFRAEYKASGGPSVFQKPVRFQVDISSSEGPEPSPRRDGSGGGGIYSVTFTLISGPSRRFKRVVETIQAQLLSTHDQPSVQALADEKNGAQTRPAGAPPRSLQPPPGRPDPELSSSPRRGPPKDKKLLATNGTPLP
# [5] = biological target: T2, Serine/threonine-protein kinase BRSK1 (Homo sapiens); conditions: at 1 µM
# [6] = biological target: T3, Serine/threonine-protein kinase BRSK2 (Homo sapiens) (UniProt Q8IWQ3); conditions: at 0.1 µM
# T3 sequence (whole entry): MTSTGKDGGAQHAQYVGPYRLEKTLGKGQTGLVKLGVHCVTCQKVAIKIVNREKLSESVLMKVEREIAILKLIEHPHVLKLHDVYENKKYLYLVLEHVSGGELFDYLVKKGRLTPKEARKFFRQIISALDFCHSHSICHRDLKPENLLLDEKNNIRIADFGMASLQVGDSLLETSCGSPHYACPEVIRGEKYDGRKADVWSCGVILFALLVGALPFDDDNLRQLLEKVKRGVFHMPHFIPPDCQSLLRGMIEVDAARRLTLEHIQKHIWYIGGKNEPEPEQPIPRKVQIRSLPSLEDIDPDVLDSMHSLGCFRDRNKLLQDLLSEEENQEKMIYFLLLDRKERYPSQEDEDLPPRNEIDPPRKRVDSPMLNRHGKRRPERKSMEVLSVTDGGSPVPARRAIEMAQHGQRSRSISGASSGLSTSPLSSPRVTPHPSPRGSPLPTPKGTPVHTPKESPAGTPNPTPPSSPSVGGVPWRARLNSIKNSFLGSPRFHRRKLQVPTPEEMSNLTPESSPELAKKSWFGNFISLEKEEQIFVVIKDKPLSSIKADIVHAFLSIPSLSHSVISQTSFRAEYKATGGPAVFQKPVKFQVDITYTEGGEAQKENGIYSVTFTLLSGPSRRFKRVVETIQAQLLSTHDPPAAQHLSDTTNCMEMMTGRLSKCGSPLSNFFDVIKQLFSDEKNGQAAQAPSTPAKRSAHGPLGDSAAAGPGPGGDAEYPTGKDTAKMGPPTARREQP
# [7] = biological target: T3, Serine/threonine-protein kinase BRSK2 (Homo sapiens); conditions: at 1 µM
# [8] = biological target: Calcium/calmodulin-dependent protein kinase type 1D (Homo sapiens) (UniProt Q8IU85); conditions: at 0.1 µM
# [9] = biological target: Calcium/calmodulin-dependent protein kinase type 1D (Homo sapiens) (UniProt Q8IU85); conditions: at 1 µM
# [10] = biological target: Calcium/calmodulin-dependent protein kinase type II subunit alpha (Homo sapiens) (UniProt Q9UQM7); conditions: at 0.1 µM
# [11] = biological target: Calcium/calmodulin-dependent protein kinase type II subunit alpha (Homo sapiens) (UniProt Q9UQM7); conditions: at 1 µM
# [12] = biological target: Calcium/calmodulin-dependent protein kinase type II subunit delta (Homo sapiens) (UniProt Q13557); conditions: at 0.1 µM
# [13] = biological target: Calcium/calmodulin-dependent protein kinase type II subunit delta (Homo sapiens) (UniProt Q13557); conditions: at 1 µM
# [14] = biological target: T4, Calcium/calmodulin-dependent protein kinase type IV (Homo sapiens) (UniProt Q16566); conditions: at 0.1 µM
# T4 sequence (whole entry): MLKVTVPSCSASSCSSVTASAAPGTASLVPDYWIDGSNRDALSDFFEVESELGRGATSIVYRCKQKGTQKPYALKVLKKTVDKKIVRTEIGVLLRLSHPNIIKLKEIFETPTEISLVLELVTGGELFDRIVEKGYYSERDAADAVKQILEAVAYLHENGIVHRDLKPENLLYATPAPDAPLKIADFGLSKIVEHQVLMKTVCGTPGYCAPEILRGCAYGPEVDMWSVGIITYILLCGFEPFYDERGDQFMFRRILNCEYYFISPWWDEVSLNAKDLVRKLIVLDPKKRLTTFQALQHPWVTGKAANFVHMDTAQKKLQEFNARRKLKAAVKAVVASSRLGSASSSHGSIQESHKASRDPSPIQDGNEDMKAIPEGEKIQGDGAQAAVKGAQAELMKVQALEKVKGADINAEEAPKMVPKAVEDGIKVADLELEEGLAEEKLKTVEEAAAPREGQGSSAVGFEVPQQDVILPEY
# [15] = biological target: T4, Calcium/calmodulin-dependent protein kinase type IV (Homo sapiens); conditions: at 1 µM
# [16] = biological target: T5, Serine/threonine-protein kinase Chk1 (Homo sapiens) (UniProt O14757); conditions: at 0.1 µM
# T5 sequence (whole entry): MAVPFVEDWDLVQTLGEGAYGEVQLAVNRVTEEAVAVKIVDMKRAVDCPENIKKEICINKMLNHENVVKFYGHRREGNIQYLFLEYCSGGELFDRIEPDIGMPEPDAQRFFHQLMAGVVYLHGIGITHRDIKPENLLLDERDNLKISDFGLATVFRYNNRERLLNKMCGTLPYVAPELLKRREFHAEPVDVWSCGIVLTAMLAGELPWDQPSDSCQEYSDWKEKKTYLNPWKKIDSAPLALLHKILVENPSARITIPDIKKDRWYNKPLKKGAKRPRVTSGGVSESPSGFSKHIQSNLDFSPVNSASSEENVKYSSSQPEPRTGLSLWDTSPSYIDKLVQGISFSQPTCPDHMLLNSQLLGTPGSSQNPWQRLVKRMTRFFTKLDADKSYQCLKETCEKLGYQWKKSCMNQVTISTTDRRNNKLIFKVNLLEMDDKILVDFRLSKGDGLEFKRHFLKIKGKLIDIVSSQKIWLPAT
# [17] = biological target: T5, Serine/threonine-protein kinase Chk1 (Homo sapiens); conditions: at 1 µM
# [18] = biological target: Serine/threonine-protein kinase Chk2 (Homo sapiens) (UniProt O96017); conditions: at 0.1 µM
# [19] = biological target: Serine/threonine-protein kinase Chk2 (Homo sapiens) (UniProt O96017); conditions: at 1 µM
# [20] = biological target: Death-associated protein kinase 1 (Homo sapiens) (UniProt P53355); conditions: at 0.1 µM;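 also: reported figure is the mean inhibition of DAPK1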
# Death-associated protein kinase 1 (Homo sapiens), sequence (P53355 whole entry, looked up): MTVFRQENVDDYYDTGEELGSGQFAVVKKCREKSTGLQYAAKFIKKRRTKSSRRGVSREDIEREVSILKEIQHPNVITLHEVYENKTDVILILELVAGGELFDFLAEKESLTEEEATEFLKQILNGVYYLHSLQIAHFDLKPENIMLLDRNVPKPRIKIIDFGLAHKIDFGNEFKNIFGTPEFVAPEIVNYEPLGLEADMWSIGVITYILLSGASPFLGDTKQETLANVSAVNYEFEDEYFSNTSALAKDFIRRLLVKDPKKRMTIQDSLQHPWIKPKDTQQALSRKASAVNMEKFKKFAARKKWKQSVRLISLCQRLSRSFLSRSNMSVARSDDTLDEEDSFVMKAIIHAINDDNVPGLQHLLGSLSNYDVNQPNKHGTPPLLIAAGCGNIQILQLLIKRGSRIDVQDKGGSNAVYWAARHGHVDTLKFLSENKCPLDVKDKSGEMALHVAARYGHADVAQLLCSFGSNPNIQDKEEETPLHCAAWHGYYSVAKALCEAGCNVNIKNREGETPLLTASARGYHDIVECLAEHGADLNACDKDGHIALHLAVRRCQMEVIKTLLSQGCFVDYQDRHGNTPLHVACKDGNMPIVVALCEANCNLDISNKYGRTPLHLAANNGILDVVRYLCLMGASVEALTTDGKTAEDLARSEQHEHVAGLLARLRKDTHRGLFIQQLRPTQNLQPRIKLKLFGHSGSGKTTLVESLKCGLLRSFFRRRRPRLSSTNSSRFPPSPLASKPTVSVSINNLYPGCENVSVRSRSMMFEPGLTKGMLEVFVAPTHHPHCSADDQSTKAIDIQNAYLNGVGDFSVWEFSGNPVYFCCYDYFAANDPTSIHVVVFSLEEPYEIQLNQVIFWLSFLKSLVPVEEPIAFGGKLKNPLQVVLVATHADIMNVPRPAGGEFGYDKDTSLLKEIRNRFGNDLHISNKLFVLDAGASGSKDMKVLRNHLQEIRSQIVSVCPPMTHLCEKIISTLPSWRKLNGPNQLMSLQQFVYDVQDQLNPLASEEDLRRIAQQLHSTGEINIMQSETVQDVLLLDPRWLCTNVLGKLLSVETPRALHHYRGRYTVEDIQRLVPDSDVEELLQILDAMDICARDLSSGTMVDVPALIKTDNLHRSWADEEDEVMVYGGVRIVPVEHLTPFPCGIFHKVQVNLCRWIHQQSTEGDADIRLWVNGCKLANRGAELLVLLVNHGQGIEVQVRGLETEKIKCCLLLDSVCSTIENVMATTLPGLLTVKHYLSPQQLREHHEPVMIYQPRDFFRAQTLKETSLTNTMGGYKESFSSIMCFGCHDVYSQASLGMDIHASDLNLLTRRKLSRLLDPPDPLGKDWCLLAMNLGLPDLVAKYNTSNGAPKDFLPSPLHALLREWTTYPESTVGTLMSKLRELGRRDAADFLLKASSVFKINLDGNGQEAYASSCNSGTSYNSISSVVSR
# 5'-AMP-activated protein kinase catalytic subunit alpha-2 (Homo sapiens), sequence (P54646 whole entry, looked up): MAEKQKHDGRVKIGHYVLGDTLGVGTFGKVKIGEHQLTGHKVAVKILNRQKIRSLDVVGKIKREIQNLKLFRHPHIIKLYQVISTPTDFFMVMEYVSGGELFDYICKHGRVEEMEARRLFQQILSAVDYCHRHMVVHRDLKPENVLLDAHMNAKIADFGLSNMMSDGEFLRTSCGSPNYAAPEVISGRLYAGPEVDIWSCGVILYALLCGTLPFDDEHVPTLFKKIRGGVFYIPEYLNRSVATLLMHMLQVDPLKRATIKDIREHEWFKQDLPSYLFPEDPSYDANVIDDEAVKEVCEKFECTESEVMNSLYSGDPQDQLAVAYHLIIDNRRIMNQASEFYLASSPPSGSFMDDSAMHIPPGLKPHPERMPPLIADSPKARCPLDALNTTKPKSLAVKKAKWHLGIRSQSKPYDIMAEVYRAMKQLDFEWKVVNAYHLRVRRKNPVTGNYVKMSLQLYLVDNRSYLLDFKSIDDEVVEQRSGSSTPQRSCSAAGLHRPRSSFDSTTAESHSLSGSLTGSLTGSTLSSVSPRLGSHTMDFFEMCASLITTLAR
# Serine/threonine-protein kinase Chk2 (Homo sapiens), sequence (O96017 whole entry): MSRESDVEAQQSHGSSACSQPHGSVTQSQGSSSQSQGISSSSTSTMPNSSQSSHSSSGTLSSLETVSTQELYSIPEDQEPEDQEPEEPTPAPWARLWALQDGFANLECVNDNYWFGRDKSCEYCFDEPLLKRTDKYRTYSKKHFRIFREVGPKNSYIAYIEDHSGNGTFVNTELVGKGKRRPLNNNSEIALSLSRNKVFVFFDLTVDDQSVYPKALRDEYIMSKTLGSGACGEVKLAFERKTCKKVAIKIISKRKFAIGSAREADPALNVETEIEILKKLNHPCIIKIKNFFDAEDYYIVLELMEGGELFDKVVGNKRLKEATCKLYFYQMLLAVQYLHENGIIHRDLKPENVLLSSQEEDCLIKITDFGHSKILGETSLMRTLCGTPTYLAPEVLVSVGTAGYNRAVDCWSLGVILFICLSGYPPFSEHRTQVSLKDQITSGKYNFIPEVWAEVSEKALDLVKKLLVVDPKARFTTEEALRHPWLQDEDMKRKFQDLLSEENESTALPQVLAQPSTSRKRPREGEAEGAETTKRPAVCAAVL
# Calcium/calmodulin-dependent protein kinase type II subunit delta (Homo sapiens), sequence (Q13557 whole entry): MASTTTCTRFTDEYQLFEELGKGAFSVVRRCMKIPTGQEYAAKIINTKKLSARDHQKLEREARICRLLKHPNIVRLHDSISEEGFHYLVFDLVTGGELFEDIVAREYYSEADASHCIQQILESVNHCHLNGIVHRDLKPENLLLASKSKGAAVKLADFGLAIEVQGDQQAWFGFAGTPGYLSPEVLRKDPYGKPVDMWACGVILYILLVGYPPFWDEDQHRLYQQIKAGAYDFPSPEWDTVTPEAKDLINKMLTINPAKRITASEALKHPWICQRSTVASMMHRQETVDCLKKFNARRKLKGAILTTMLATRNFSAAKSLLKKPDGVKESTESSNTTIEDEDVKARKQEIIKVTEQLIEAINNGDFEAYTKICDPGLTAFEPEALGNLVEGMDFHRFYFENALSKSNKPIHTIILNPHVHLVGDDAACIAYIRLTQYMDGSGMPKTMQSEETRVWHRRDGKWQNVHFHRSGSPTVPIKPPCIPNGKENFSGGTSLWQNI
# Calcium/calmodulin-dependent protein kinase type II subunit alpha (Homo sapiens), sequence (Q9UQM7 whole entry): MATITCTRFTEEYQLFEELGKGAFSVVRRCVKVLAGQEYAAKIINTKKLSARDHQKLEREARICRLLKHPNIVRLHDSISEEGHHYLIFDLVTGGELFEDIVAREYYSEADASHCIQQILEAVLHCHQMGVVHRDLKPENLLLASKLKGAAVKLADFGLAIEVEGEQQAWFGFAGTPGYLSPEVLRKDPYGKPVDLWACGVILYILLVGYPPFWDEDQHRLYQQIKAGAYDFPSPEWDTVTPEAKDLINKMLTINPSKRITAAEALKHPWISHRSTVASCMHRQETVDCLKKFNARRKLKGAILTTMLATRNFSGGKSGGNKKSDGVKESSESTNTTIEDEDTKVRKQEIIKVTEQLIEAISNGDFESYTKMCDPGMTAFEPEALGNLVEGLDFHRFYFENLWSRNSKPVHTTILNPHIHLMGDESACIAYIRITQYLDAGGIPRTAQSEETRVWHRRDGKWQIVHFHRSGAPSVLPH
# Calcium/calmodulin-dependent protein kinase type 1D (Homo sapiens), sequence (Q8IU85 whole entry, looked up): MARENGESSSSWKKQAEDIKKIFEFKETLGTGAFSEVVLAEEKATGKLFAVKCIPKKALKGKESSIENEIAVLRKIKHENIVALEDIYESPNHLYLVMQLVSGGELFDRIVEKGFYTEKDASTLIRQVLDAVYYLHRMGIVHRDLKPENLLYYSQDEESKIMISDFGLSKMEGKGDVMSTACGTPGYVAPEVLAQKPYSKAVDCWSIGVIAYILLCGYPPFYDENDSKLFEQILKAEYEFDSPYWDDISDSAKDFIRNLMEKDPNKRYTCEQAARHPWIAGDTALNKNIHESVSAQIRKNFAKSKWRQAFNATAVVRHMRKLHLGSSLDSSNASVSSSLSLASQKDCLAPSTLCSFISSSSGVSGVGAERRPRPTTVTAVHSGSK
smiles,measurement,setting,value
CN(C)c1cc2c(Nc3ccc4nc(Cc5ccccc5)[nH]c4c3)ncnc2cn1,inhibition,[1],4.85%
same,inhibition,[2],0.74%
same,inhibition,[3],1.76%
same,inhibition,[4],3.31%
same,inhibition,[5],4.38%
same,inhibition,[6],3.85%
same,inhibition,[7],4.52%
same,inhibition,[8],1.13%
same,inhibition,[9],0.72%
same,inhibition,[10],4.11%
same,inhibition,[11],4.09%
same,inhibition,[12],4.46%
same,inhibition,[13],4.05%
same,inhibition,[14],1.47%
same,inhibition,[15],-2.01%
same,inhibition,[16],7.31%
same,inhibition,[17],6.99%
same,inhibition,[18],2.75%
same,inhibition,[19],9.92%
same,inhibition,[20],5.94%
Cc1nn(C)c2cc(N(C)c3ccnc(Nc4cccc(S(N)(=O)=O)c4)n3)ccc12,inhibition,[1],3.54%
same,inhibition,[2],20.6%
same,inhibition,[3],64.2%
same,inhibition,[4],1.45%
same,inhibition,[5],0.63%
same,inhibition,[6],0.72%
same,inhibition,[7],4.4%
same,inhibition,[8],0.85%
same,inhibition,[9],3.14%
same,inhibition,[10],1.6%
same,inhibition,[11],1.72%
same,inhibition,[12],2.35%
same,inhibition,[13],3.73%
same,inhibition,[14],1.4%
same,inhibition,[15],1.88%
same,inhibition,[16],4.46%
same,inhibition,[17],56%
same,inhibition,[18],6.25%
same,inhibition,[19],9.6%
same,inhibition,[20],8.62%
[O-][S+]1CCN(Cc2ccc(-c3ccc4ncnc(Nc5ccc(OCc6ccccc6)c(F)c5)c4c3)o2)CC1,inhibition,[2],1.72%
same,inhibition,[3],2.16%
same,inhibition,[4],3.74%
same,inhibition,[5],5.47%
same,inhibition,[6],4.69%
same,inhibition,[7],5.63%
same,inhibition,[8],-0.91%
same,inhibition,[9],1.4%
same,inhibition,[10],1.36%
same,inhibition,[11],2.39%
same,inhibition,[12],2.36%
same,inhibition,[13],2.19%
same,inhibition,[14],0.91%
same,inhibition,[15],0.5%
same,inhibition,[16],0.15%
same,inhibition,[17],3.65%
same,inhibition,[18],2.23%
same,inhibition,[19],7.61%
same,inhibition,[20],2.43%
CS(=O)(=O)CCNCc1ccc(-c2ccc3ncnc(Nc4ccc(OCc5cccc(F)c5)c(C(F)(F)F)c4)c3c2)o1,inhibition,[1],3.63%
same,inhibition,[2],2.03%
same,inhibition,[3],0.5%
same,inhibition,[4],-0.9%
same,inhibition,[5],-1.79%
same,inhibition,[6],1.37%
same,inhibition,[7],3.52%
same,inhibition,[8],-0.13%
same,inhibition,[9],0.72%
same,inhibition,[10],3.67%
same,inhibition,[11],3.37%
same,inhibition,[12],3.17%
same,inhibition,[13],2.68%
same,inhibition,[14],0.52%
same,inhibition,[15],-0.06%
same,inhibition,[16],8.99%
same,inhibition,[17],11.5%
same,inhibition,[18],6.84%
same,inhibition,[19],7.75%
same,inhibition,[20],11.7%
CCc1cccc(NC(=O)Nc2ccc(Oc3ccc4nc(NC(=O)OC)[nH]c4c3)cc2)c1,inhibition,[1],-0.72%
same,inhibition,[2],1.37%
same,inhibition,[3],4.18%
same,inhibition,[4],0.6%
same,inhibition,[5],0.32%
same,inhibition,[6],3.12%
same,inhibition,[7],5.96%
same,inhibition,[8],0.1%
same,inhibition,[9],1.18%
same,inhibition,[10],4.24%
same,inhibition,[11],3.77%
same,inhibition,[12],1.51%
same,inhibition,[13],2.63%
same,inhibition,[14],0.16%
same,inhibition,[15],-2.32%
same,inhibition,[17],-6.72%
same,inhibition,[18],-4.84%
same,inhibition,[19],-2.63%
same,inhibition,[20],-5.09%
Fc1cccc(COc2ccc(Nc3ncnc4sc(-c5cccs5)cc34)cc2Cl)c1,inhibition,[1],0.62%
same,inhibition,[2],4.02%
same,inhibition,[3],7.65%
same,inhibition,[4],0.56%
same,inhibition,[5],-0.44%
same,inhibition,[6],0.22%
same,inhibition,[7],1.9%
same,inhibition,[8],-1.31%
same,inhibition,[9],0.18%
same,inhibition,[10],-3%
same,inhibition,[11],-2.43%
same,inhibition,[12],-0.89%
same,inhibition,[13],1.53%
same,inhibition,[15],-0.72%
same,inhibition,[16],-6.44%
same,inhibition,[17],-5.05%
same,inhibition,[18],-6.31%
same,inhibition,[19],-6.27%
same,inhibition,[20],-9.21%
COc1cc(C)c(NC(=O)CN(C)C)cc1Nc1nc(Nc2cccc(F)c2C(N)=O)c2cc[nH]c2n1,inhibition,[1],4.27%
same,inhibition,[2],-0.32%
same,inhibition,[3],4.12%
same,inhibition,[4],1.09%
same,inhibition,[5],0.73%
same,inhibition,[6],0.37%
same,inhibition,[7],-2.24%
same,inhibition,[8],2.17%
same,inhibition,[9],16.7%
same,inhibition,[10],3.26%
same,inhibition,[11],8.59%
same,inhibition,[12],4.57%
same,inhibition,[13],14.2%
same,inhibition,[14],9.62%
same,inhibition,[15],40%
same,inhibition,[16],-4.03%
same,inhibition,[17],-1.09%
same,inhibition,[18],40.2%
same,inhibition,[19],76.2%
same,inhibition,[20],1.58%

# Reference: ChEMBL document CHEMBL1961873, “Compounds: GSK PKIS; Assays: Nanosyn kinase panel” (2012)
